Data taken from PubChem BioAssay (NCATS).
Where “and” joins values, the source holds several entries; their conditions need not be identical. Equal entries are not always repeated. Results filed as inconclusive are left out. Calls of active or inactive are those of the source. Unless noted, calls follow the shape of the dose curve; as a rule, active = well fitted curve in the direction sought with a large enough effect; inconclusive = small, poorly fitted or top-dose-only effect, or another doubt; inactive = no such curve, though single readings can be large; an effect the other way counts as inactive or inconclusive.

How the values were obtained:
[1] = qHTS assay for small molecule disruptors of the mitochondrial membrane potential - 1 hr assay (AID 651754; calls by dose curve; also: % is scaled to controls: 0 for no effect and ±100 for the full control effect; nearly all actives have a fitted effect of over 35% in size)
Method in brief: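 HepG2 cells, attached overnight, were exposed to compound for 1 hr at 37C, then stained 30 min with a potentiometric dye. Ratio of red aggregate (590nm) to green monomer (535nm) fluorescence reports membrane potential; collapse shifts signal toward green.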

[2] = qHTS assay for small molecule disruptors of the mitochondrial membrane potential - 5 hr assay (AID 651755; calls by dose curve; also: % is scaled to controls: 0 for no effect and ±100 for the full control effect; nearly all actives have a fitted effect of over 40% in size)
Method in brief: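 HepG2, 2,000 cells/well, overnight attach; cpd or DMSO 5 hr, 37C/5% CO2; Mito-MPS 30 min 37C; fluor 490/535 + 540/590 nm.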

[3] = target: Tumor necrosis factor (Homo sapiens) (UniProt P01375); assay: qHTS assay to identify small molecules that stimulate Tumor Necrosis Factor-alpha (TNF-alpha) secretion (AID 651757; active = well fitted curve in the direction sought with a large enough effect in the signal ratio; the % refers to the signal ratio; also: 0% is about no effect)
Method in brief: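 THP-1 cells (3000/well) exposed to compounds 17 hrs at 37 C. Secreted TNF-alpha detected by HTRF with cryptate- and XL665-labeled anti-TNF-alpha antibodies after 3 hr at room temperature.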

[4] = qHTS assay to identify small molecules that stimulate interleukin-8 (IL-8) secretion (AID 651758; active = well fitted activation curve with a large enough effect in the signal ratio; the % refers to the signal ratio; also: 0% is about no effect)
Method in brief: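 Secreted IL-8 measured by TR-FRET sandwich (cryptate and XL665 antibodies) from THP-1 cells exposed to compound overnight (16 hrs, 37 C).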

[5] = qHTS assay for environmental chemicals that activate the Aryl hydrocarbon Receptor (AhR) signaling pathway (AID 651777); settings: 1A2-DRE human hepatoma cells, luciferase, 24 h; activation: hits give high values; also: % of control where 0% means no effect; nearly all actives have a fitted effect of over 15% in size
Method in brief: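 Stable CYP1A2 promoter/DRE-luciferase human hepatoma line treated 24 hr; One-Glo luminescence, 30 min RT.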

[6] = target: Peroxisome proliferator-activated receptor alpha (Homo sapiens) (UniProt Q07869); assay: qHTS assay for small molecule agonists of the peroxisome proliferator-activated receptor alpha (PPARalpha) signaling pathway (AID 651778); settings: PathHunter PPARalpha complementation, chemiluminescence, 6 h; hits give high values; also: % of control where 0% means no effect
Method in brief: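 Chemiluminescence from complemented enzyme reported PPARalpha activation in cells after 6 hr of compound treatment at 37 C. The detection reagent was incubated for 60 min at room temperature, and compounds were scored as agonists.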

[7] = target: Nuclear receptor ROR-gamma (Homo sapiens) (UniProt P51449); assay: qHTS assay for small molecule antagonists of the retinoid-related orphan receptor gamma (ROR-gamma) signaling pathway (AID 651802);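 also: luciferase reporter luminescence driven by ROR response element; series mostly up to about 92 µM; % is scaled to controls: 0 for no effect and ±100 for the full control effect; nearly all actives have a fitted effect of over 60% in size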
Method in brief: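 CHO cells with TET-inducible ROR-gamma and RORE-luciferase reporter, dosed then doxycycline-induced. After 16 h at 37C, One-Glo luminescence read; decreased signal indicates antagonism.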

[8] = qHTS assay for small molecule agonists of the antioxidant response element (ARE) signaling pathway measured by Nrf2-dependant transcriptional activity (AID 720636; active = well fitted curve in the direction sought with a large enough effect in the repeat runs; an effect the other way counts as inactive or inconclusive;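 also: HepG2 cells with an ARE-driven luciferase reporter; % of control where 0% means no effect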)
Method in brief: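 Reporter gene assay, HepG2 ARE-luc: 16 hr compound, 37 C, 5% CO2; read-out luciferase luminescence.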

[9] = qHTS assay for small molecule antagonists of the retinoid-related orphan receptor gamma (ROR-gamma) signaling pathway - cell viability counter screen (AID 720652; active = well fitted curve in the direction sought with a large enough effect in the repeat runs; an effect the other way counts as inactive or inconclusive;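 also: series mostly up to about 92 µM; compound exposure lasted 16 hr before ATP read; % is scaled to controls: 0 for no effect and ±100 for the full control effect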)
Method in brief: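 CHO cells carrying TET-inducible ROR and RORE-luciferase reporter, plated 5 hr, then dosed with compound plus doxycycline. After 16 hr at 37 C, viability read as intracellular ATP by CellTiter-Glo luminescence.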

[10] = qHTS assay for small molecule agonists of the antioxidant response element (ARE) signaling pathway measured by Nrf2-dependant transcriptional activity - cell viability counter screen (AID 720653; active = well fitted curve in the direction sought with a large enough effect in the repeat runs; an effect the other way counts as inactive or inconclusive; also: % is scaled to controls: 0 for no effect and ±100 for the full control effect); settings: ARE-bla HepG2 viability, CellTiter-Glo ATP luminescence, 16 h; hits give low values
Method in brief: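 Cytotoxicity counter screen: intracellular ATP quantified by CellTiter-Glo luminescence in the same ARE-bla HepG2 plates, after 16 h compound exposure and a 2 h beta-lactamase substrate step.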

[11] = qHTS assay for cell viability of the p53RE-bla HCT-116 cell line (AID 743292); also: % is scaled to controls: 0 for no effect and ±100 for the full control effect; nearly all actives have a fitted effect of over 55% in size
Method in brief: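 Readout: CellTiter-Glo luminescence after 30 min RT. Treatment: compounds in DMSO, 16 h, 37 C. Cells: CellSensor p53RE-bla HCT-116, 4,000/well, preincubated 5 h.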

[12] = target: Nuclear receptor subfamily 1 group I member 2 (Rattus norvegicus) (UniProt Q9R1A7); assay: qHTS assay for small molecule activators of the rat pregnane X receptor (rPXR) signaling pathway (AID 651751; call rule not given here; also: 0% is about no effect); settings: rPXR reporter cells, luciferase (One-Glo), 24 h
[13] = qHTS assay for cell viability of HEK293 cells (AID 743288); settings: ATP luminescence (CellTiter-Glo), 18 h, hits give low values; also: % is scaled to controls: 0 for no effect and ±100 for the full control effect; nearly all actives have a fitted effect of over 50% in size
Method in brief: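 Environmental chemicals tested in qHTS format against parental HEK293 cells; 18 h treatment, 37 C; read-out ATP luminescence (CellTiter-Glo), 30 min RT development.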

[14] = qHTS assay for small molecule activators of the human pregnane X receptor (PXR) signaling pathway (AID 720659; call rule not given here; also: 0% is about no effect)

Peroxisome proliferator-activated receptor alpha (Homo sapiens), sequence (Q07869 whole entry, looked up): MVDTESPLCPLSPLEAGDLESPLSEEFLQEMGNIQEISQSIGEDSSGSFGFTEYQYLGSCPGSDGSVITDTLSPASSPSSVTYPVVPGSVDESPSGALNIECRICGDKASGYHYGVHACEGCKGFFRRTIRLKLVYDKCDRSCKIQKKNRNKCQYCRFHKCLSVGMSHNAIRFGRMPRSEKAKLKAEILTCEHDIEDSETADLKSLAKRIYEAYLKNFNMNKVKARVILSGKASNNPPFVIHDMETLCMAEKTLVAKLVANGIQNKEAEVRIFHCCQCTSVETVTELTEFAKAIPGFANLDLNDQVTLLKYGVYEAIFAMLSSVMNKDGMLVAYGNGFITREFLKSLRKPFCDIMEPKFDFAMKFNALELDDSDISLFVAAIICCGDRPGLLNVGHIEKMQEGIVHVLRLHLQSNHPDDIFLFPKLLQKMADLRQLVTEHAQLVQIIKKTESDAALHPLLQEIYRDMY
Tumor necrosis factor (Homo sapiens), sequence (P01375 whole entry, looked up): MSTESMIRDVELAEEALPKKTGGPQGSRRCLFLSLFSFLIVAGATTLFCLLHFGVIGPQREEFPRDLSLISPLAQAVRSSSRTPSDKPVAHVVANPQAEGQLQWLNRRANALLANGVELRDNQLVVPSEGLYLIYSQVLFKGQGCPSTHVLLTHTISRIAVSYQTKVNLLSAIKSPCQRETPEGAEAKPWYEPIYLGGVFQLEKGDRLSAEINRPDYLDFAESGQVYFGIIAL
Nuclear receptor subfamily 1 group I member 2 (Rattus norvegicus), sequence (Q9R1A7 whole entry, looked up): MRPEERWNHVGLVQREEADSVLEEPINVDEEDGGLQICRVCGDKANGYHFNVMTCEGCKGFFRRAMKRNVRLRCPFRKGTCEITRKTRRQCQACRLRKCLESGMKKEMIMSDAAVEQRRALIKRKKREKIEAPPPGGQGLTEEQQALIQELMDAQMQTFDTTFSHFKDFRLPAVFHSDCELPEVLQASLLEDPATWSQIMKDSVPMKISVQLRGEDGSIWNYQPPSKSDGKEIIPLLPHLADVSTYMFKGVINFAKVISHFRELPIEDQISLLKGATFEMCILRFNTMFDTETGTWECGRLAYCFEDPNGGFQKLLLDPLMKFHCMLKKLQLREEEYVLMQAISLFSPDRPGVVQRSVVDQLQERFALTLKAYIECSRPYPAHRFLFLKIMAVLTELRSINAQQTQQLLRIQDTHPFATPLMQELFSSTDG
Nuclear receptor ROR-gamma (Homo sapiens), sequence (P51449 whole entry, looked up): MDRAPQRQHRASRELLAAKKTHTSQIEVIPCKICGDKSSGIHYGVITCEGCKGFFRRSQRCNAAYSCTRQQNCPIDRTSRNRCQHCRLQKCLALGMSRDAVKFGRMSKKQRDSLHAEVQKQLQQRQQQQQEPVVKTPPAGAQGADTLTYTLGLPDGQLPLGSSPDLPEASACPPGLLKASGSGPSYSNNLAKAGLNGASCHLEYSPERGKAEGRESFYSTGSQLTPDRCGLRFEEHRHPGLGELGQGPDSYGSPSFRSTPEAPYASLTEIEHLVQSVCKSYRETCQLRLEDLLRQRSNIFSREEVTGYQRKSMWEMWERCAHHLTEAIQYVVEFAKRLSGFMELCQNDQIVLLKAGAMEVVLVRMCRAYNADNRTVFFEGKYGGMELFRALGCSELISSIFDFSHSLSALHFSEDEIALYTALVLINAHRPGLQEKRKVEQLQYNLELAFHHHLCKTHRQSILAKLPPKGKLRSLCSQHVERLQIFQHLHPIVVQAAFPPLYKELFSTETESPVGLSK

BrC/C=C/CBr
inactive: Potency [1] | Potency [2] | Potency [3] | Potency [4] | activation [5] 0.145% | max response [6] 3.19% | Potency [7] | outcome [8] | Potency [9] | max response [10] -9.49% | Potency [11] | max response [12] -0.603%

Cc1cccc(C(=O)O)c1[N+](=O)[O-]
inactive: Potency [1] | Potency [2] | Potency [3] | Potency [4] | activation [5] 1.97% | max response [6] -1.91% | Potency [7] | outcome [8] | Potency [9] | max response [10] 5.5% | max response [13] -1.21% | Potency [11] | max response [12] -0.47% | outcome [14]

Cc1cccc(C)c1O
inactive: Potency [1] | Potency [2] | Potency [3] | Potency [4] | activation [5] 0.0984% | max response [6] -7.29% | Potency [7] | outcome [8] | Potency [9] | max response [10] 8.44% | max response [13] 0.15% | Potency [11] | max response [12] 2.68% | outcome [14]

CC(O)COC(C)(C)C (stereo unspecified)
inactive: Potency [1] | Potency [2] | Potency [3] | Potency [4] | activation [5] -0.0727% | max response [6] -3.92% | Potency [7] | outcome [8] | Potency [9] | max response [10] 7.93% | max response [13] -14.3% | Potency [11] | max response [12] 2.3% | outcome [14]

CCN(Cc1ccccc1)c1ccccc1
inactive: Potency [1] | Potency [2] | Potency [3] | Potency [4] | activation [5] 0.346% | max response [6] 3.08% | Potency [7] | outcome [8] | Potency [9] | max response [10] -1.24% | max response [13] -4.87% | Potency [11] | max response [12] -3.13% | outcome [14]

Cc1ccc(CO)cc1
inactive: Potency [1] | Potency [2] | Potency [3] | Potency [4] | activation [5] -1.15% | max response [6] 4.64% | Potency [7] | outcome [8] | Potency [9] | max response [10] -0.358% | max response [13] 9.52% | Potency [11] | max response [12] 4.72% | outcome [14]

CC(C)C=O
inactive: Potency [1] | Potency [2] | Potency [3] | Potency [4] | activation [5] 0.299% | max response [6] -0.412% | Potency [7] | outcome [8] | Potency [9] | max response [10] -2.28% | max response [13] -10.3% | Potency [11] | max response [12] 1.58% | outcome [14]

ON=C1CCCCC1
inactive: Potency [1] | Potency [2] | Potency [3] | Potency [4] | activation [5] 0.388% | max response [6] 1.6% | Potency [7] | outcome [8] | Potency [9] | max response [10] 5.44% | max response [13] 1.04% | Potency [11] | max response [12] 3.07% | outcome [14]

Cc1cccc(C)c1[N+](=O)[O-]
inactive: Potency [1] | Potency [2] | Potency [3] | Potency [4] | activation [5] -1.35% and 15.8% | max response [6] 0.937% and 0.387% | Potency [7] | outcome [8] | Potency [9] | max response [10] -4.95% and -2.18% | max response [13] -0.503% and 0.264% | Potency [11] | max response [12] 1.64% and 13.2% | outcome [14]

CC(C)=C1CCC(C)CC1=O (stereo unspecified)
inactive: Potency [1] | Potency [2] | Potency [3] | Potency [4] | activation [5] -0.665% | max response [6] -4.55% | Potency [7] | outcome [8] | Potency [9] | max response [10] 3.25% | Potency [11] | max response [12] -2.32% | outcome [14]

CCCCC(CC)CO (stereo unspecified)
inactive: Potency [1] | Potency [2] | Potency [3] | Potency [4] | activation [5] -0.248% | max response [6] -2.86% | Potency [7] | outcome [8] | Potency [9] | max response [10] 7.9% | max response [13] -2.63% | Potency [11] | max response [12] -2.06% | outcome [14]

CC(C)=CCl
inactive: Potency [1] | Potency [2] | Potency [3] | Potency [4] | activation [5] 2.36% | max response [6] 0.634% | Potency [7] | outcome [8] | Potency [9] | max response [10] 14.9% | max response [13] -6.69% | Potency [11] | max response [12] 3.22% | outcome [14]

CCOc1ccccc1N
inactive: Potency [1] | Potency [2] | Potency [3] | Potency [4] | activation [5] -0.265% | max response [6] -0.0098% | Potency [7] | outcome [8] | Potency [9] | max response [10] 12.7% | Potency [11] | max response [12] 2.86% | outcome [14]

CC(=O)c1ccccn1
inactive: Potency [1] | Potency [2] | Potency [3] | Potency [4] | activation [5] -0.723% | max response [6] 0.325% | Potency [7] | outcome [8] | Potency [9] | max response [10] 5.72% | max response [13] -9.54% | Potency [11] | max response [12] 2.33% | outcome [14]

CC(C)N=C=NC(C)C
inactive: Potency [1] | Potency [2] | Potency [3] | Potency [4] | activation [5] -2.05% | max response [6] -2.65% | Potency [7] | outcome [8] | Potency [9] | max response [10] -1% | max response [13] 3.11% | Potency [11] | max response [12] 1.41% | outcome [14]
